Measurements as given in publication PMC4552634, “A New Set of Chemical Starting Points with Plasmodium falciparum Transmission-Blocking Potential for Antimalarial Drug Discovery” (PLoS ONE, 2015).
Where two headings read alike, the source gives them in different places. In all, about 13,000 compounds went through this assay and about 3,200 (25%) showed an effect of 50% or more. Some of the results follow.

Test system: P. falciparum stage V gametocytes
Set-up: BacTiter-Glo ATP luminescence viability of purified stage V gametocytes in 384-well plates, per cent inhibition versus DMSO
Conditions: 48 h, 5 µM, inhibitor

SMILES | % Inhibition [%] | % Inhibition (% Inhibition) [%]
CCC[C@@H]([C@@H](CC1CCCCC1)C(=O)N[C@H](C(=O)Nc1ccccn1)[C@H](C)CC)N(O)C=O [TCMDC-138122] | -1.104 | –
OCCc1ccc(Nc2nccc(-c3nnc4ccccn34)n2)cc1 [TCMDC-138924] | -13.1 | –
Cc1ccc2[nH]cc(C3CCN(CC4CCC(NC(=O)/C=C/c5ccc(Cl)c(Cl)c5)CC4)CC3)c2c1 (stereo not shown) [TCMDC-139629] | – | 74.07
CCOC(=O)c1ccc(NC(=O)Nc2cccc(-c3ccc(-c4nc5ccc(F)cc5[nH]4)cc3)c2)cc1 [TCMDC-133267] | -0.2568 | –
CC(C)CN1C(=O)C(c2ccc(F)c(F)c2)=C(O)C1c1ccccc1 (stereo not shown) [TCMDC-141919] | 11.18 | –
O=C(Nc1ccc(-c2cccc(-c3nc4ccccc4[nH]3)c2)cc1)NC1CC1c1ccccc1 (stereo not drawn) [TCMDC-133257] | -13.71 | –
CON(C)C(=O)[C@@H](CCCCNC(=O)OCc1ccccc1)NC(=O)OC(C)(C)C [TCMDC-132004] | -2.99 | –
O=C(/C=C/c1ccc(Cl)c(Cl)c1)NC1CCC(CN2CCC(c3c[nH]c4cc(C(F)(F)F)ccc34)CC2)CC1 (stereo not shown) [TCMDC-139869] | – | 50.13
Cc1cc(N[C@@H](CC(C)C)C(=O)Nc2ccccc2)nc(NCCc2ccccc2)n1 [TCMDC-134780] | 99.12 | –
NC(=O)c1ccc2[nH]cc(C3CCN(CC4CCC(NC(=O)/C=C/c5ccc(Cl)c(Cl)c5)CC4)CC3)c2c1 (stereo not shown) [TCMDC-139886] | – | 70.38
Cc1ccc(CNC(=O)[C@H](Cc2ccccc2)Nc2cc(C)nc(NCC3CCCCC3)n2)cc1 [TCMDC-134932] | -13.97 | –
Cc1ccccc1C1CCN(C2CCC(NC(=O)/C=C/c3ccc(C#N)cc3)CC2)CC1 (stereo not drawn) [TCMDC-133527] | -65.01 | –
COc1cc(CCNC(=O)Cc2ccc3ccccc3c2)ccc1OCc1ccccc1 [TCMDC-137227] | 57.44 | –
Cc1ccc(CCNCC(O)c2cccc(C(F)(F)F)c2)cc1 (stereo not shown) [TCMDC-131447] | 15.63 | –
CN(C)Cc1ccc(-c2ccc(NC(=O)c3ccc4c(=O)n(Cc5ccoc5)cnc4c3)cc2)cc1 [TCMDC-132368] | 79.58 | –
O=C(NCCc1ccccc1F)c1ccc(N2CCN(c3ccncc3)CC2)cn1 [TCMDC-135154] | -6.834 | –
Cc1cccc(C(=O)Nc2ccnc(N3CCC(N(C)Cc4ccc(C#N)cc4)CC3)c2)c1 [TCMDC-134977] | 5.364 | –
COc1ccc2nc(-c3ccccc3)cc(NCCCNc3cc(-c4ccccc4)nc4ccc(OC)cc34)c2c1.Cl [TCMDC-137734] | 124.9 | –
Cn1c(Nc2cc(C(C)(C)C)on2)nc2cc(Nc3ccnc(Nc4cccc(CS(C)(=O)=O)c4)n3)ccc21 [TCMDC-141893] | 24.31 | –
Cc1[nH]c(C)c(-c2ccc(-c3ccc(OC(F)(F)F)cc3)nc2)c(=O)c1Br [TCMDC-136016] | 67.89 | –
Cc1ccc2c(=O)c3cc(C)ccc3[nH]c2c1 [TCMDC-138194] | 58.3 | –

SMILES | % Inhibition [%] | % Inhibition (% Inhibition) [%]
NC(N)=Nc1nc(CCCCCCCCc2csc(N=C(N)N)n2)cs1 [TCMDC-137552] | 85.12 | –
COc1cc2c(cc1C(F)(F)F)N(C(=O)Nc1ccc(Br)cn1)CC2 [TCMDC-139015] | -19.75 | –
O=C(NCc1cccc(F)c1)Nc1cccc(-c2ccc(-c3nc4ccc(C(F)(F)F)cc4[nH]3)cc2)c1 [TCMDC-133288] | -40.45 | –
Cc1nc(-c2cccc(C(=O)N(Cc3cncn3Cc3cccc(C(F)(F)F)c3)CC3CC3)c2)cs1 [TCMDC-132462] | -20.16 | –
CN(C)CCOc1ccc2c(c1)OC(C)(C)C=C2c1cccc2ccccc12 [TCMDC-131402] | -10.44 | –
NC(=O)c1ccc2[nH]cc(C3CCN(CC4CCC(NC(=O)/C=C/c5ccc(Cl)c(Cl)c5)CC4)CC3)c2c1 (stereo not shown) [TCMDC-139885] | – | 5.306
Cc1ccc(Nc2nc(C)cc(NCc3ccc(-n4ccnc4)cc3)n2)cc1 [TCMDC-133454] | 13.72 | –
O=C(NCc1cccc(F)c1)c1ccc(O)c(-c2cc(Cl)cc(Cl)c2)c1 [TCMDC-140157] | -3.983 | –
O=C(Cc1cnc[nH]1)Nc1ccc(-c2cccc(-c3nc4ccc(C(F)(F)F)cc4[nH]3)c2)cc1 [TCMDC-136949] | 9.618 | –
O=C(CCc1cnc[nH]1)Nc1ccc(-c2cccc(-c3nc4ccccc4[nH]3)c2)cc1 [TCMDC-132150] | 3.081 | –
COc1cccc(C(=O)NC(C=Cc2ccccc2)c2cc(Cl)c3cccnc3c2O)c1 (stereo not shown) [TCMDC-125550] | 112.7 | –
OC(c1ccccc1)C1CN(CCc2ccccc2)CCC1(O)c1ccccc1 (stereo not shown) [TCMDC-131287] | -3.552 | –
CCNc1cc(C(=O)N[C@@H](Cc2ccccc2)[C@H](O)CNC2CCC(F)(F)CC2)c(F)c(N2CCCCS2(=O)=O)c1 [TCMDC-135448] | 35.59 | –
CCC(=O)c1ccc(-c2ccc(=O)n(CC(=O)N(CCN(CC)CC)Cc3ccc(-c4ccc(C(F)(F)F)cc4)cc3)n2)cc1 [TCMDC-141574] | 82.08 | –
O=[N+]([O-])c1cccc(CNCC2CCN(CCc3ccccc3)CC2)c1 [TCMDC-141210] | 2.081 | –
CS(=O)(=O)N(c1ccccc1)c1cc(C(=O)N[C@@H](Cc2ccccc2)[C@H](O)CNC2CCCCC2)cc(N2CCCC2=O)c1 [TCMDC-138850] | 25.67 | –
COc1ccc(NC(=O)/C=C/c2cc(Br)ccc2F)cc1OCCN(C(C)C)C(C)C [TCMDC-140668] | -43.25 | –
Clc1ccc(-c2cc3c(NCc4ccncc4)nccc3s2)cc1 [TCMDC-135202] | 11.9 | –
CC(C)CNCc1ccc(-c2cccc(CN(C(=O)NCCc3ccccc3)C3CCN(Cc4ccccc4)CC3)c2)cc1 [TCMDC-140615] | 77.17 | –
CS(=O)(=O)c1cccc(-c2ccc3oc(C(N)=O)c(NC(=O)c4cccs4)c3c2)c1 [TCMDC-138862] | 19.31 | –
O=c1ccc(CNc2nc(NCCc3ccccc3)nc3ccc(Cl)cc23)c[nH]1 [TCMDC-136489] | 35.37 | –

SMILES | % Inhibition [%] | % Inhibition (% Inhibition) [%]
CNc1ccc(CNCc2cccc(-c3ccc(-c4nc5ccccc5[nH]4)cc3)c2)cc1.O=C(O)C(F)(F)F [TCMDC-132986] | 13.98 | –
CCCC(C)Nc1nc(C)cc(NCCC(=O)Nc2ccc(OC)cc2)n1 (stereo not shown) [TCMDC-134762] | 20.26 | –
O=C(CCc1cnc[nH]1)Nc1ccc(-c2ccc(-c3nc4ccc(F)cc4[nH]3)cc2)cc1 [TCMDC-136776] | 4.733 | –
O=[N+]([O-])c1cccc(NC(=S)N2CCCN(Cc3ccc(F)cc3F)CC2)c1 [TCMDC-141015] | 78.9 | –
COc1ccc2nccc(C(=O)NC3CCC(CCN4CCc5cc(C#N)ccc5C4)CC3)c2c1 (stereo not drawn) [TCMDC-139240] | 4.839 | –
COc1ccc2ccc(F)c(CC(=O)N3CCOC(CNCc4cccc(-c5ccsc5)n4)C3)c2n1 (stereo not shown) [TCMDC-135027] | 10.39 | –
COc1ccc(-c2ccc(NC(=O)c3ccc(C#N)cc3)cc2)cc1CN1CCNCC1 [TCMDC-132516] | 43.65 | –
CC1(C)[C@H]2CC[C@@H](CNc3nc(NCCc4cnc[nH]4)nc(Nc4ccc5c(c4)OCO5)n3)[C@@H]1C2 [TCMDC-139738] | -17.51 | –
O=C(/C=C/c1ccc(Cl)c(Cl)c1)NC1CCC(CN2CCC(c3c[nH]c4cc(C(F)(F)F)ccc34)CC2)CC1 (stereo not shown) [TCMDC-139868] | – | 4.839
Cc1cccc(C(=O)NC(NC(=S)Nc2ccc([N+](=O)[O-])cc2)C(Cl)(Cl)Cl)c1 (stereo not shown) [TCMDC-124177] | 26.63 | –
COc1ccc(-c2cc(-c3ccc(S(C)(=O)=O)cc3)cnc2N)cn1 [TCMDC-133351] | 104.2 | –
O=C(/C=C/c1ccc(Cl)c(Cl)c1)NCCCCCN1CCC(NC(=O)Nc2cccc(Cl)c2)CC1 [TCMDC-135711] | 59.36 | –
Cc1ccc2[nH]cc(C3CCN(CC4CCC(NC(=O)/C=C/c5ccc(Cl)c(Cl)c5)CC4)CC3)c2c1 (stereo not shown) [TCMDC-139630] | – | -23.48
C=CCn1c(=N)c(C(=O)NC2CCCCC2)cc2c(=O)n3cccc(C)c3nc21 [TCMDC-125083] | 96.68 | –
COc1ccc2c(c1)CC(NCc1ccc(-c3ccc4nc[nH]c4c3)cc1)C2 (stereo not drawn) [TCMDC-133483] | 36.76 | –
O=[N+]([O-])c1ccc(C(O)P(=O)(c2ccccc2)c2ccccc2)cc1 (stereo not shown) [TCMDC-125871] | -5.463 | –
COc1cc(-c2nnc(SCC(=O)Nc3cc(C)on3)n2C)cc(OC)c1O [TCMDC-123652] | -77.31 | –
COc1ccc2nccc([C@@H](O)CN3CCC(NCCOc4cc(F)cc(F)c4)CC3)c2c1 [TCMDC-140510] | 10.94 | –
COCCNCc1ccc(-c2ccc3c(Nc4ccc(F)cc4Cl)ccnc3c2)o1 [TCMDC-138448] | 12.72 | –
